# Assay outcomes deposited in PubChem BioAssay by several laboratories.
# A selection: hits, their analogues and other compounds. The true share with any hit is near 3%.
# aSyn UTR inh = MLPCN primary screen, SNCA 5' untranslated region; alpha-synuclein 5'UTR reporter, inhibitor activity; inhibition, % (tested at 7.5 µM); 300,000 compounds, 0.82% hits; in the data active = inhibition above about 60%; inconclusive = no clear call, values can overlap the other calls;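 note: H4 neuroglioblastoma cells stably carrying SNCA 5'UTR luciferase fusion; 0% = DMSO wells and 100% = positive control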
# CSC inhib = cancer stem cell inhibition; 300,000 compounds, 1.1% hits; cancer stem cell-like cells viability, luminescence; inhibition, % at 7.5 µM; in the data active = inhibition above about 75%; inconclusive = no clear call, values can overlap the other calls; tested in HMLE shEcad cells
# IEC-6 tox = counter-screen for KLF5 inhibitors: cytotoxicity in IEC-6 cells | 290,000 compounds, 0.78% hits | inhibition, % at 5 µM | IEC-6 cytotoxicity, luminescence viability; in the data active = inhibition above about 22%;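 note: 0% = plate median of test compound wells and 100% = cytotoxic reference compound wells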
# SKKanGAS inh = SKKanGAS growth inhibition. AID 1662. 300,000 compounds, 1.3% hits. S. pyogenes SKKanGAS, kanamycin growth, BacTiter-Glo, 6 h. inhibition, % at 7.5 µM;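 active = mean replicate score, as percent of positive control median, at least 50; inconclusive = mean below 50 but one replicate at or above 50; inactive = mean and every replicate below 50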;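 note: strain carries kanamycin resistance gene driven by streptokinase promoter and grows in 40 µg/ml kanamycin; loss of luminescence reflects streptokinase promoter inhibition or plain growth inhibition; 0% = median of DMSO wells and 100% = positive control at its reference dose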
# KLF5 inhibitor = kruppel-like factor 5 inhibition; DLD-1 KLF5 promoter-luciferase reporter, luminescence; inhibition, % at 5 µM; 290,000 compounds, 0.23% hits; AID 1700;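 active = inhibition above a per-plate limit of that plate's mean compound inhibition plus 3 SD, cut at about 60% in these data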;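 note: 0% = DMSO wells and 100% = LY294002 at 200 µM; higher means less KLF5 promoter-driven luciferase light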
# Active calls of the source: *; ? = inconclusive; / = no result shown.
SMILES,aSyn UTR inh,CSC inhib,IEC-6 tox,SKKanGAS inh,KLF5 inhibitor
Fc1ccc(CNC(=S)Nc2ccccc2Cl)cc1,6,-3,1,12,-29
CC(C)OC(=O)c1c2nc3ccccc3nc2n2c1[nH]c(=O)c1ccccc12,29,-21,-2,55*,3
CCOP(=O)(OCC)c1ccc2c(c1)C(=O)c1ccccc1CC2,/,-13,/,/,/
OC(c1cc(-c2ccc(Cl)cc2)nc2ccccc12)C1CCCCN1 (centres undefined),96*,116*,34*,11,-12
COc1cc(NC(=O)c2cc3ccccc3cc2O)c(OC)cc1Cl,-12,76*,1,17,-42
COC(=O)c1cnn(-c2ccccc2)c1/C=N/NC(=S)Nc1ccc(Cl)cc1,-15,5,3,1,-28
CCC(=O)NC(C)c1cc(Cl)c2cccnc2c1O (centres undefined),/,-4,/,/,/
COCC(=O)Nc1nc2ccccc2s1,-53,-4,2,5,-70
O=C1/C(=C/c2ccc(N3CCOCC3)o2)SC(=Nc2ccccc2)N1CCc1c[nH]c2ccccc12,-121,85*,-2,25,-1
COc1cccc(-c2nc(N3CCCCC3C)c3ccccc3n2)c1O (centres undefined),10,50,11,76*,-37
COc1cc2cc(CCCOC(=O)c3ccc(C#N)cc3)oc(=O)c2cc1OC,/,-9,/,/,/
COC(=O)/C=C/c1ccccc1S(=O)(=O)N(Cc1ccccc1)Cc1ccco1,89*,62,/,5,/
CCCc1c(C(=O)NNc2cccc(Cl)c2)cnn1-c1ccccc1,-2,80*,0,1,-11
CCN(CC(=O)Nc1c(F)cccc1F)C(=O)c1ccc(S(=O)(=O)N2CCCC2)cc1,-2,5,/,-7,/
COCC(=O)Nc1sc2c(c1C(=O)OC)CCCC2,-32,-12,0,-4,-12
Cc1ccc(C(=O)/C=C/C(=O)c2ccc(C)cc2)cc1,-8,64,-6,62*,-20
Cc1ccc(Cl)cc1NC(=O)COC(=O)c1ccccc1O,5,12,5,-9,-10
COCCCNC(=O)c1ccc2c(=O)n(Cc3ccc(OC)cc3)c(=O)[nH]c2c1,-6,-7,-3,-2,1
Cn1c(SCc2ccccc2F)nnc1-c1ccccn1,-123,-1,-5,-2,-102
O=C1NC(=S)/C(=C\c2ccc(-c3ccccc3Cl)o2)S1,-56,118*,-12,114*,-19
COc1ccc(C(=O)Nc2cc(C)nn2-c2nc3ccccc3[nH]2)c(OC)c1,-10,-12,-2,36,-14
O=C(Nc1ccc(Cl)cc1)Nc1ccccc1Sc1ncc([N+](=O)[O-])s1,-90,84*,-3,31,-52
CCN1C(=O)N[C@@H](CCc2ccccc2)[C@@H](C(=O)OC)[C@H]1C,4,-7,/,1,/
CN(/N=C/c1ccc(O)cc1O)c1nc(-c2ccccc2)cc(-c2ccccc2)n1,-7,89*,2,71*,10
C/C(=N\NC(=O)C(c1ccccc1)c1ccccc1)c1ccccn1,80*,29,-2,70*,13
SMILES,aSyn UTR inh,CSC inhib,IEC-6 tox,SKKanGAS inh,KLF5 inhibitor
O=C(C#Cc1ccccc1)Nc1cccc(F)c1,-383,114*,16,4,-35
Cc1cccc(OCc2nnc(SCC(=O)NC3CCCC3)n2C)c1,19,-1,-6,-10,-37
Cn1c(=O)oc2cc(S(=O)(=O)N3CCCC(C(=O)NC4CCCc5ccccc54)C3)ccc21 (centres undefined),63*,-13,0,0,-25
Oc1c(CN2CCN(c3ccccn3)CC2)cc(Cl)c2cccnc12,92*,?,-5,108*,2
O=C(NC(=S)Nc1cccc(Cl)c1N1CCCCC1)c1ccc2c(c1)OCCO2,-36,82*,-1,61*,8
Cc1c(O)ccc2c(CC(=O)N[C@@H](Cc3ccccc3)C(=O)O)cc(=O)oc12,-1,-11,-10,8,-8
Clc1ccc2c(N/N=C/c3cccc(Br)c3)ccnc2c1,-18,80*,1,82*,-3
CC1CCCCC1N(C)C1CCN(C(=O)CNC(=O)/C=C/c2cccc(Cl)c2)CC1 (centres undefined),41,31,5,-8,-70
CC(C)C(C)(C#N)NC(=O)CSc1nc2scc(-c3ccc(F)cc3)c2c(=O)n1Cc1ccccc1 (centres undefined),35,/,2,13,-21
O=C1OC(c2ccc(F)cc2)=C/C1=C\c1ccc(O)cc1,-25,-16,-6,13,-41
Cc1nnc(SCc2cccc3ccccc23)s1,-90,0,2,-6,-52
Cc1ccc(C(=O)N/C(=C\c2ccc(Cl)cc2)C(=O)NCCN2CCOCC2)cc1,-4,/,-2,1,-11
CCC(=O)OCCNc1cc(Sc2nc3ccccc3s2)c2nonc2c1[N+](=O)[O-],-2,106*,-2,?,-3
S=c1[nH]nc(-c2cccs2)n1/N=C/c1c(Cl)cccc1Cl,-6,8,-3,63*,18
Cc1c(C(=O)OCC(=O)Nc2cccc(S(N)(=O)=O)c2)oc2c1ccc1ccccc12,22,4,3,66*,-4
Cc1cc(C(=O)Nc2cccc(C(=O)O)c2)c(C)o1,-92,-7,4,3,-17
Cc1ccc2c(c1)c1c(n2CC(O)CNC(CO)(CO)CO)CCCC1 (centres undefined),2,-13,0,1,-1
CCOc1cc(/C=N/NC(=O)CNc2cccc(C)c2)ccc1OC(=O)c1ccccc1,5,-2,-9,32,-5
O=C(Nc1cccnc1)c1ccc(COc2ccccc2Br)cc1,-7,90*,5,-2,-34
COc1ccc(CCNCC(O)Cn2c3ccccc3c3ccccc32)cc1OC (centres undefined),120*,-12,6,11,-22
c1ccc(Oc2nc(-c3ccccn3)nc3ccccc23)cc1,-64,3,18,109*,-51
C[C@@H](NC(=O)c1nc[nH]c1C(=O)NCC(=O)OCc1ccccc1)c1ccccc1,-12,-11,0,2,-4
COc1cccc(/C=N/NC(=O)c2c(-c3ccccc3)noc2C)c1O,?,48,10,19,48
CCOC(=O)c1c(-c2ccc(C)o2)csc1NC(=S)NC(=O)c1cccs1,9,56,6,61*,-11
CCCCC(=O)Nc1ccc(C(=O)NNC(=S)NC(=O)c2cccs2)cc1,-45,3,4,67*,-18
N#Cc1c(NC(=S)NC(=O)c2ccccc2)sc2c1CCCC2,-96,11,-5,3,-28
CC1CCN(c2ccc(NC(=O)c3ccc([N+](=O)[O-])o3)cc2)CC1,44,100*,/,43,/
Nc1[nH]n2c(=O)cc(-c3ccccc3)nc2c1N=Nc1ccccc1,68*,92*,-3,104*,-10
CCOC(=O)c1sc(NNC(=O)c2ccc(C)cc2)nc1C,-24,3,1,0,-34
